Data taken from PubChem BioAssay AID624330 (Southern Research Specialized Biocontainment Screening …, 2012).
The whole screen tested about 340,000 compounds, of which about 2,100 (0.62%) were called active.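 Rule for the calls: active = first-screen hits whose inhibition reached a set limit at any dose in the follow-up dose series; inconclusive = inhibition above the set first-screen limit but never retested; inactive = the rest.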 Not all results are given here. Measured potencies and affinities stand elsewhere.

Target: Rac GTPase-activating protein 1 (Homo sapiens) (UniProt Q9H0H5)
Assay: MgcRacGAP GTPase-activating activity inhibitors, confirmation, biochemical, ADP Hunter fluorescence, primary and confirmatory (AID 624330);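 note: fluorescence reports GDP produced by GAP-driven GTP hydrolysis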
Details: MgcRacGAP-stimulated Rac1 GTP hydrolysis, at 30 µM, stronger effect = higher value, GST-tagged Rac1 F28L mutant substrate

Chain of Rac GTPase-activating protein 1 (Homo sapiens) (Q9H0H5 whole entry, looked up): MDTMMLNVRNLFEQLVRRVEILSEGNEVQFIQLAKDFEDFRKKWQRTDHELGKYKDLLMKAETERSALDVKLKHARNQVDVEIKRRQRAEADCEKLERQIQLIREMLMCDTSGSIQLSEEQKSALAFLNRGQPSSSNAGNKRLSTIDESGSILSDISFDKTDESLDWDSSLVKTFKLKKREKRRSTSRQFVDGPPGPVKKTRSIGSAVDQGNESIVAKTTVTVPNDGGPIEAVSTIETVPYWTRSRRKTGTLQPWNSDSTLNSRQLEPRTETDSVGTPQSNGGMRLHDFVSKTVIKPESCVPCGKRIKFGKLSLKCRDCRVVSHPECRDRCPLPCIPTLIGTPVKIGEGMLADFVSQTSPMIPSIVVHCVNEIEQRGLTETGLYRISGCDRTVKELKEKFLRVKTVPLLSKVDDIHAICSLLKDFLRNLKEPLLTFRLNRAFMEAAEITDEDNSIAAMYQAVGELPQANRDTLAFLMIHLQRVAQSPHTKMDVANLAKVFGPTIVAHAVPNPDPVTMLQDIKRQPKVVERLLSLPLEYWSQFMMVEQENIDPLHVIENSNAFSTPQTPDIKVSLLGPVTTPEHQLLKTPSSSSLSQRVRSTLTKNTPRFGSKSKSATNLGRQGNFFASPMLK

inhibition, inactive:
CC(C)(C)C(=O)NC(=S)NNC(=O)C(c1ccccc1)c1ccccc1 6.5%
O=C(O)CC/C(=N/NC(=O)CNC(=O)c1ccc2c(c1)OCCO2)c1ccccc1 3.51%
CCOC(=O)C(=O)Nc1cccc(C(=O)OCC)c1 -6.93%
COc1cc(C=NNC(=O)c2ccccc2NS(=O)(=O)c2cccs2)cc(OC)c1O 9.93%
CC(NC(=O)c1ccccc1)C(=O)N/N=C/c1ccc(O)cc1 (configuration not stated) 27%
O=C(NN=Cc1c(F)cccc1F)c1ccccc1NS(=O)(=O)c1cccs1 3.9%
O=C(NN=Cc1cc(Br)c(O)c(Br)c1)c1ccccc1NS(=O)(=O)c1cccs1 15.4%
COc1ccc(/C=N/NC(=O)Nc2cccc3nsnc23)cc1 -1.96%
COc1ccccc1/C=N/NC(=O)C(NC(=O)c1ccccc1)=C(C)C 4.44%
COc1ccc(/C=N/NC(=O)Nc2cccc3nsnc23)cc1OC 6.64%
COc1ccc(C=NNC(=O)c2ccccc2NS(=O)(=O)c2cccs2)cc1O 12.1%
COc1ccc(-c2cc(-c3ccccc3)nc(N3CCCC3)n2)cc1OC 3.15%
Cc1cc(C)c(C)c(S(=O)(=O)NCCCN2CCCC2=O)c1C 5.47%
CC(C)(C)c1ccc(N2C(=O)CC(c3ccccc3)C2=O)cc1 (configuration not stated) 4.86%
Cc1nc(N2CCN(C(=O)c3ccco3)CC2)c(C#N)c2c1CCCC2 5.84%
CCOC(=O)N1CCN(Cc2ccc3c(c2)OCO3)CC1 11.9%
CCOCC(=O)N1CCN(Cc2ccc3c(c2)OCO3)CC1 -16%
COc1cccc(C(=O)N2CCN(Cc3ccc4c(c3)OCO4)CC2)c1OC 9.39%
Cc1cc(C)cc(C(=O)N2CCN(Cc3ccc4c(c3)OCO4)CC2)c1 0.95%
COc1cccc(C(=O)N2CCN(Cc3ccccc3Br)CC2)c1 21.5%
COc1cc(OC)cc(C(=O)N2CCN(Cc3ccccc3C(F)(F)F)CC2)c1 11.6%
COc1ccccc1C(=O)N1CCN(Cc2ccc3c(c2)OCO3)CC1 2.13%
COc1cc(C(=O)N2CCN(Cc3ccc4c(c3)OCO4)CC2)cc(OC)c1OC 13.3%
Cc1ccccc1NC(=O)N1CCCC1C(=O)NCc1cccs1 (configuration not stated) 11.4%
CC(=O)Nc1ccc(CN2CCc3c([nH]c4ccccc34)C2C(C)(C)C)cc1 (configuration not stated) 6.78%
CCCc1n[nH]c2c1/C(=N/O)CC(c1ccccc1)C2 (configuration not stated) 12.8%
COc1cc(C)c(S(=O)(=O)N2CCCC2)cc1C 4.75%
CN(Cc1ccccc1)C(=O)COC(=O)c1ccc(S(=O)(=O)N(C)C)cc1 9.46%
O=C1C=C(c2ccccc2)C(O)(c2ccccc2)C1 (configuration not stated) 4.42%
CC1CN(C(=O)CS(=O)(=O)Cc2ccc(Cl)cc2)CC(C)O1 (configuration not stated) 6.85%
O=C(/C=C/Nc1ccc(F)cc1)c1ccc(Oc2ncccn2)cc1 10.5%
CCCCNS(=O)(=O)c1ccc2nc(SCC(=O)Nc3sccc3C#N)[nH]c2c1 4.59%
COC(=O)C1CCN(C(=O)Cc2ccc(OC)c(OC)c2)CC1 -0.01%
O=C(Cc1cccs1)Nc1nnc(Cc2ccccc2)s1 22.3%
COc1ccc(Cc2nnc(NC(=O)Cc3cccs3)s2)cc1OC 4.75%
CC1=NNC(=O)C1CC(=O)N/N=C(\C)c1cccs1 (configuration not stated) 3.05%
O=C(CCN1C(=O)c2cccc3cccc(c23)C1=O)Nc1ccccc1 2.77%
C=CCN1C(=O)CSC1=Nc1ccc(C(=O)O)cc1 6.53%
COc1ccc(N=C2SCC(=O)N2c2ccc(OC)cc2)cc1 -0.28%
CN1C(=O)CSC1=Nc1ccc(F)cc1 4.45%
C=CCN1C(=O)CSC1=Nc1cccc(O)c1 3.76%
O=C(NCCN1C(=O)S/C(=C\c2ccccc2Cl)C1=O)C1=COCCO1 3.87%
COc1cc2c(cc1OC)C(C)N(C(=S)Nc1ccccc1)CC2 (configuration not stated) 7.46%
NC(c1ccncc1)c1ccc(Cl)cc1 (configuration not stated) 13.9%
COC(=O)c1cccc(N2CCCC2=O)c1 9.18%
COC(=O)c1cccc(N2C(=O)c3ccccc3S2(=O)=O)c1 0.68%
O=C(O)c1cccc(N2CCCC2)c1 15.6%
O=C(O)c1cccc(N2CCCC2=O)c1 5.07%
CCCN(CCC)Cc1c(C(=O)N/N=C/CCc2ccccc2)nnn1-c1nonc1N 11.3%
Nc1ncc2c(n1)CCN(c1ccc([N+](=O)[O-])cc1)C2 7.74%
CC[C@H](C)[C@@H](C(=O)N1CCNCC1)n1cc([C@@H](N)CC(C)C)nn1 0.32%
O=C(O)c1cccc(N/N=C/c2cn(-c3ccccc3)nc2-c2cccs2)c1 3.09%
O=C(O)c1cccc(N/N=C/c2ccc(-c3ccccc3)cc2)c1 -7.28%
CC(C)(C)c1ccc(/C=N/Nc2cccc(C(=O)O)c2)cc1 6.23%
Cc1ccsc1/C=N/NC(=O)Nc1ccccc1 1.94%
O=C(O)c1cccc(N/N=C/c2cccc3ccccc23)c1 8.13%
CN(C)c1ccc(/C=N/Nc2cccc(C(=O)O)c2)cc1 -3.06%
Cc1ccc(NC(=O)CN2C(=O)NC3(CCc4ccccc43)C2=O)cc1 (configuration not stated) -6.82%
CC(=O)c1ccc(NC(=O)CN2C(=O)NC3(CCc4ccccc43)C2=O)cc1 (configuration not stated) 1.63%
CCOc1cccc(NC(=O)c2ccc(S(=O)(=O)N3CCCC3)cc2)c1 3.15%
O=S(=O)(c1ccccc1)c1nc(-c2ccco2)oc1NCCCN1CCOCC1 8.7%
O=C(/C=C/c1ccc(Cl)cc1Cl)Nc1cccc(S(=O)(=O)NC2=NCCCCC2)c1 5.67%
